# PubChem BioAssay (NCATS)
# Results filed as inconclusive are left out. A call without a number means that no potency is given here. Activity calls are given as the source filed them. Calls follow the shape of the dose curve; as a rule, active = well fitted curve in the direction sought with a large enough effect; inconclusive = small, poorly fitted or top-dose-only effect, or another doubt; inactive = no such curve, though single readings can be large; an effect the other way counts as inactive or inconclusive.
# Test: qHTS of pediatric cancer cell lines to identify multiple opportunities for drug repurposing: Confirmatory screen for Rh30 cells (AID 1347126); also: nearly all actives have a fitted effect of over 55% in size
# Details: Rh30 rhabdomyosarcoma cell viability; series mostly up to 45.9 µM
# Summary of the method: (§1)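 Viability after 48 h compound treatment at 37C, 500-1,000 cells/well, read as ATP luminescence with CellTiter-Glo. Primary screens used 11-point (MIPE, 0.78 nM-46 µM) or 8-point (NPC, 0.59 nM-46 µM) final concentrations; follow-up screens used 11-point dilutions.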
# Potency is read from the fitted curve at half-maximal effect.
row,SMILES,Potency
1,CNC1CCC(N(Cc2cccc(-c3ccncc3)c2)C(=O)c2sc3c(F)ccc(F)c3c2Cl)CC1 (centres undefined),23.3 µM (active)
2,Cc1nnc(C(C)C)n1C1C[C@H]2CC[C@@H](C1)N2CC[C@H](NC(=O)C1CCC(F)(F)CC1)c1ccccc1 (some centres undefined),9.27 µM (active)
3,CC1(C)CCC2=C(O1)c1ccccc1C(=O)C2=O,20.8 µM (active)
4,CO[C@H]1C[C@@H]2CC[C@@H](C)[C@@](O)(O2)C(=O)C(=O)N2CCCC[C@@H]2C(=O)O[C@H]([C@H](C)C[C@@H]2CC[C@H](OCCO)[C@H](OC)C2)CC(=O)[C@H](C)C=C(C)[C@@H](O)[C@@H](OC)C(=O)[C@H](C)C[C@H](C)C=CC=CC=C1C,inactive
5,O=C1NC(=O)C(=Cc2ccc3c(c2)OC(F)(F)O3)S1,inactive
6,CO[C@H]1C[C@@H]2CC[C@@H](C)[C@@](O)(O2)C(=O)C(=O)N2CCCC[C@@H]2C(=O)O[C@H]([C@H](C)C[C@@H]2CC[C@H](OP(C)(C)=O)[C@H](OC)C2)CC(=O)[C@H](C)C=C(C)[C@@H](O)[C@@H](OC)C(=O)[C@H](C)C[C@H](C)C=CC=CC=C1C,18.5 µM (active)
7,CC(=O)Nc1ccc([C@H](C)C(=O)Nc2ncc(C(C)C)s2)cc1,2.08 µM (active)
8,NS(=O)(=O)c1cccc2c1C(=O)c1cccc(O)c1C2=O,2.93 µM (active)

# Test: qHTS of pediatric cancer cell lines to identify multiple opportunities for drug repurposing: Confirmatory screen for Saos-2 cells (AID 1347127); also: nearly all actives have a fitted effect of over 60% in size
# Details: Saos-2 osteosarcoma cell viability; series mostly up to 45.9 µM
# Summary of the method: as §1
row,SMILES,Potency
1,O=C(O)c1ccc(-c2cc3cccnc3c(-c3ccc4nonc4c3)n2)cc1,5.22 µM (active)
2,CC1(C)CCC2=C(O1)c1ccccc1C(=O)C2=O,10.4 µM (active)
3,O=C1NC(=O)C(=Cc2ccc3c(c2)OC(F)(F)O3)S1,inactive
4,CC(=O)Nc1ccc([C@H](C)C(=O)Nc2ncc(C(C)C)s2)cc1,5.22 µM (active)
5,O=C(NCc1ccncc1)C12C[C@H]3C[C@@H](C1)CC(c1ccc(Cl)cc1)(C3)C2,16.5 µM (active)
6,COc1ccc2c(Oc3ccc(NC(=O)c4c(C)n(CC(C)(C)O)n(-c5ccccc5)c4=O)cc3F)ccnc2c1,inactive
7,O=c1cc(-c2ccc(O)cc2)oc2cc(O)cc(O)c12,inactive
8,NS(=O)(=O)c1cccc2c1C(=O)c1cccc(O)c1C2=O,0.928 µM (active)

# Test: qHTS of pediatric cancer cell lines to identify multiple opportunities for drug repurposing: Confirmatory screen for OHS-50 cells (AID 1347128);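 also: compound exposure lasted 48 h at 37 degrees C; nearly all actives have a fitted effect of over 55% in size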
# Details: OHS-50 osteosarcoma cells viability; series mostly up to 45.9 µM
# Summary of the method: as §1
row,SMILES,Potency
1,O=C(O)c1ccc(-c2cc3cccnc3c(-c3ccc4nonc4c3)n2)cc1,6.57 µM (active)
2,O=C1NC(=O)C(=Cc2ccc3c(c2)OC(F)(F)O3)S1,inactive
3,CC(=O)Nc1ccc([C@H](C)C(=O)Nc2ncc(C(C)C)s2)cc1,7.37 µM (active)
4,O=C(NCc1ccncc1)C12C[C@H]3C[C@@H](C1)CC(c1ccc(Cl)cc1)(C3)C2,13.1 µM (active)
5,NS(=O)(=O)c1cccc2c1C(=O)c1cccc(O)c1C2=O,2.93 µM (active)

# Test: qHTS of pediatric cancer cell lines to identify multiple opportunities for drug repurposing: Confirmatory screen for SK-N-SH cells (AID 1347129);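 also: cells exposed to compound for 48 h before viability read; nearly all actives have a fitted effect of over 60% in size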
# Details: SK-N-SH neuroblastoma cell viability; series mostly up to 46.1 µM
# Summary of the method: as §1
row,SMILES,Potency
1,CC=C(C)C(=O)O[C@H]1C(C)=C[C@]23C(=O)[C@@H](C=C(CO)[C@@H](O)[C@]12O)[C@H]1[C@@H](C[C@H]3C)C1(C)C,inactive
2,CNC1CCC(N(Cc2cccc(-c3ccncc3)c2)C(=O)c2sc3c(F)ccc(F)c3c2Cl)CC1 (centres undefined),inactive
3,Cc1nnc(C(C)C)n1C1C[C@H]2CC[C@@H](C1)N2CC[C@H](NC(=O)C1CCC(F)(F)CC1)c1ccccc1 (some centres undefined),inactive
4,O=C(O)c1ccc(-c2cc3cccnc3c(-c3ccc4nonc4c3)n2)cc1,inactive
5,CO[C@H]1C[C@@H]2CC[C@@H](C)[C@@](O)(O2)C(=O)C(=O)N2CCCC[C@@H]2C(=O)O[C@H]([C@H](C)C[C@@H]2CC[C@H](OCCO)[C@H](OC)C2)CC(=O)[C@H](C)C=C(C)[C@@H](O)[C@@H](OC)C(=O)[C@H](C)C[C@H](C)C=CC=CC=C1C,inactive
6,O=C1NC(=O)C(=Cc2ccc3c(c2)OC(F)(F)O3)S1,inactive
7,CO[C@H]1C[C@@H]2CC[C@@H](C)[C@@](O)(O2)C(=O)C(=O)N2CCCC[C@@H]2C(=O)O[C@H]([C@H](C)C[C@@H]2CC[C@H](OP(C)(C)=O)[C@H](OC)C2)CC(=O)[C@H](C)C=C(C)[C@@H](O)[C@@H](OC)C(=O)[C@H](C)C[C@H](C)C=CC=CC=C1C,inactive
8,CC(=O)Nc1ccc([C@H](C)C(=O)Nc2ncc(C(C)C)s2)cc1,6.62 µM (active)
9,CC[C@@H]1C=C(C)C[C@H](C)C[C@H](OC)[C@H]2O[C@@](O)(C(=O)C(=O)N3CCCC[C@@H]3C(=O)O[C@H](C(C)=C[C@@H]3CC[C@H](Cl)[C@H](OC)C3)[C@H](C)[C@@H](O)CC1=O)[C@H](C)C[C@H]2OC,inactive
10,O=C(NCc1ccncc1)C12C[C@H]3C[C@@H](C1)CC(c1ccc(Cl)cc1)(C3)C2,inactive
11,Cc1cc(OCCCc2c(C(=O)O)n(Cc3cccnc3)c3c(-c4c(COc5ccc(N6CCN([S+](C)(=O)[O-])CC6)cc5)nn(C)c4C)cccc23)cc(C)c1Cl,inactive
12,O=c1cc(-c2ccc(O)cc2)oc2cc(O)cc(O)c12,inactive
13,NS(=O)(=O)c1cccc2c1C(=O)c1cccc(O)c1C2=O,2.09 µM (active)
